Several values for one entry are separate records, joined by “and”; a condition that tells them apart may be missing. Identical values can stand only once. Screen size: about 16,000 compounds; about 5,800 (36%) were called active. Inconclusive results (about 23%) are left out. Calls come from the whole dose curve; as a rule, active = well fitted curve in the direction sought with a large enough effect; inconclusive = small, poorly fitted or top-dose-only effect, or effect the other way; inactive = no such curve, though single readings can be large or run the other way. This is one part of the list. Some structures have more than one record in an assay (separate samples or runs), and their calls can disagree.
Target: Cytochrome P450 2C19 (Homo sapiens) (UniProt P33261)
Experiment: Cytochrome panel assay with activity outcomes
Settings: recombinant CYP, pro-luciferin dealkylation, luminescence, p450-cyp2c19; series mostly up to 57.1 µM; activity, negative = inhibition: at the top concentration
% is set by controls: 0 for no effect and ±100 for the full control effect.

Chain of Cytochrome P450 2C19 (Homo sapiens) (P33261 whole entry, looked up): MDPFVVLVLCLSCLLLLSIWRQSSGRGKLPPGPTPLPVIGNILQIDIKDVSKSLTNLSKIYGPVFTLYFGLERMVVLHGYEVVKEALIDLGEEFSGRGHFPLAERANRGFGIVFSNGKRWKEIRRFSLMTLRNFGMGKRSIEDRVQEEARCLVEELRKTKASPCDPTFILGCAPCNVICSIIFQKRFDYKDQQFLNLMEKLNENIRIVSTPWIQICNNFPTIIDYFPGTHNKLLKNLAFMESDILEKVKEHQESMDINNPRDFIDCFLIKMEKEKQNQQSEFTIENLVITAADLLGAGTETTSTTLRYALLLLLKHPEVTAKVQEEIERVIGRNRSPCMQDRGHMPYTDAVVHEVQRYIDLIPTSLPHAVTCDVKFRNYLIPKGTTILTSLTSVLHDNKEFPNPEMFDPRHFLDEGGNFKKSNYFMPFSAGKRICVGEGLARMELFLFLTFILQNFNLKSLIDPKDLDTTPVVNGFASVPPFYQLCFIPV

Row | Compound | activity, negative = inhibition | AC50
1 | Nc1ccc(N(S(=O)(=O)c2ccccc2)S(=O)(=O)c2ccccc2)c(Cl)c1 |  | 0.158 µM (active)
2 | COc1ccccc1N1CCN(CCCNc2cc(=O)n(C)c(=O)n2C)CC1 |  | inactive and 7.94 µM (active)
3 | CCNC(=S)NNC(=O)CCn1c2ccccc2c2ccccc21 |  | 5.01 µM (active)
4 | CCCN1CCN(CCCNC(=O)Cn2nc(-c3ccc(C)cc3)ccc2=O)CC1 |  | inactive
5 | COc1ccccc1-c1nc(NCCNC(C)=O)c2ccccc2n1 | -0.29% (inactive) | 
6 | COc1ccc(S(=O)(=O)n2ccc(-c3cnc(-c4ccccc4)s3)n2)cc1 |  | 1.58 µM (active)
7 | COc1ccc(-n2c(=O)c(C)nc3cnc(N4CCNCC4)nc32)cc1 | -4.91% (inactive) | 
8 | CN(C)C(=O)c1ccc(-c2ccc3ncnc(N(C)C)c3c2)cc1 |  | inactive
9 | COc1cccc(C2=CC(c3ccccc3)n3nnnc3N2)c1 (stereo unspecified) |  | 0.158 µM (active)
10 | Nc1nc(Br)c2ccccc2c1-c1ccc(F)cc1 |  | 2.82 µM (active)
11 | Cc1ccc(-n2nnnc2-c2cnc3ccc(Cl)cc3c2-c2ccccc2)cc1 |  | 7.94 µM (active)
12 | CN1C(=O)C[C@H](c2ccccc2)C1=O | -32.1% [at 25.6 µM] (inactive) | 
13 | CCOC(=O)N/N=C1/C[C@@H](O)[C@@H](O)[C@@H]2[C@@H]3C(=O)N(c4cccc(Oc5ccccc5)c4)C(=O)[C@H]3CC[C@H]12 | 42.4% [at 11.4 µM] (inactive) | 
14 | Oc1c(C(O)(c2ccccc2)c2ccc3ccccc3c2O)ccc2ccccc12 |  | 0.794 µM (active)
15 | CC1(C)O[C@@H]2O[C@H]([C@H](O)CO/N=C3/[C@H]4O[C@@H]4[C@@H](O)[C@H]4[C@H]3CCn3c(=O)n(-c5ccccc5)c(=O)n34)[C@@H](O)[C@@H]2O1 | -36.7% [at 11.4 µM] (inactive) | 
16 | CC(=O)N1CCc2cc(S(=O)(=O)CCC(=O)Nc3c(C)n(C)n(-c4ccccc4)c3=O)ccc21 | -11.7% (inactive) | 
17 | CC(=C/c1ccccc1)/C=N/n1cnnc1 |  | 0.355 µM (active)
18 | CC(=O)n1c(COS(C)(=O)=O)nc2ccccc21 | 6.98% [at 11.4 µM] (inactive) | 
19 | O=C(COc1ccc(Cl)cc1)Nc1ccc(N2CCN(C(=O)c3ccco3)CC2)cc1 | -27.1% (inactive) | 
20 | Cc1c(Cl)cccc1NC(=O)c1ccc(-n2ccnc2)nc1 |  | 0.0447 µM (active)
21 | O=[N+]([O-])c1ccc(Cl)c(/C=N/N2CCN(Cc3ccccc3Cl)CC2)c1 |  | 3.98 µM (active)
22 | CC[N+](C)(C)c1cccc(O)c1 | 3.62% (inactive) | 
23 | COc1ccc(C(=O)N2CC3(CC(c4cccc([N+](=O)[O-])c4)=NO3)C[C@H]2C(=O)NCC(N)=O)cc1 (stereo partly specified) |  | inactive
24 | Cc1ccc2nc(SCC(=O)c3ccc4c(c3)OCO4)[nH]c2c1 |  | 2.82 µM (active)
25 | O=C1COc2ccccc2CN1 | -13.1% (inactive) | 
26 | N#CCCn1c(=O)c(-c2cc(F)cc(F)c2)nc2cnc(N3CCOCC3)nc21 |  | inactive

Row | Compound | activity, negative = inhibition | AC50
27 | COc1cc2c(cc1OC)C(C(=O)Nc1cccc(C)n1)C(c1cccnc1)N(C)C2=O (stereo unspecified) |  | 0.251 µM (active)
28 | O=C(c1cccc(F)c1)N1CCC[C@@]2(CCN(Cc3nccs3)C2)C1 |  | 2.51 µM (active)
29 | C[C@H](N=C(NC#N)Nc1ccncc1)C(C)(C)C | 5.2% (inactive) | 
30 | CCOc1cc(/C=C2/C(=O)N(c3ccccc3)N=C2C)ccc1OC(=O)c1ccco1 |  | 14.1 µM (active)
31 | C[C@@]1(C(NC(=O)Cc2ccc(C(F)(F)F)cc2)c2ccc(-c3ccccc3)cc2)C[C@H]1C1CCCCC1 (stereo partly specified) | 11.3% (inactive) | 
32 | COc1ccc(-n2c(CNC(=O)c3ccc(S(=O)(=O)N4CCCC4)cc3)n[nH]c2=S)cc1 | -27.5% (inactive) | 
33 | CCOC(=O)N/N=C1/C[C@@H](O)[C@@H](O)[C@@H]2[C@@H]3C(=O)N(Cc4ccccc4)C(=O)[C@H]3CC[C@H]12 | 10.9% [at 11.4 µM] (inactive) | 
34 | CCON=C1C(C)(C)C(C)(C)C(C)(C)C1(C)C | -8.06% [at 11.4 µM] (inactive) | 
35 | O=C(c1cc(C(F)(F)F)cc(C(F)(F)F)c1)N1CCC2(CCN(Cc3nccs3)CC2)CC1 | -44.9% (inactive) | 
36 | COc1ccc(C(=O)NNC(=S)NC(=O)c2ccco2)cc1 | -61.5% (inactive) | 
37 | c1ccc(CNc2nc(-c3ccc4c(c3)OCO4)nc3ccccc23)cc1 |  | 10 µM (active)
38 | COc1ccccc1-c1nnc(SCc2nc3ccccc3s2)n1C |  | 2.24 µM (active)
39 | COc1ccc2c(c1)N(CC[C@H]1CCCCN1C)c1ccccc1S2 | -12% [at 11.4 µM] (inactive) | 
40 | CC[C@H](C)[C@@H]1O[C@]2(CC[C@@H]1C)C[C@H]1C[C@H](CC=C(C)[C@@H](O[C@H]3C[C@H](OC)[C@H](O[C@H]4C[C@H](OC)[C@H](O)[C@H](C)O4)[C@H](C)O3)[C@@H](C)C=CC=C3CO[C@@H]4[C@@H](O)C(C)=C[C@H](C(=O)O1)[C@@]34O)O2 | -24.9% (inactive) | 
41 | CCNc1ncc2nc(C)c(=O)n(CCc3ccccc3)c2n1 |  | 0.316 µM (active)
42 | CCOC(=O)C(C)CC(C)C(=O)N1CCOCCN(C(=O)C(C)CC(C)C(=O)OCC)CCOCC1 (stereo unspecified) |  | 10 µM (active)
43 | COCc1nnc(NC(=O)CCN2C(=O)c3ccccc3C2=O)s1 | -6.41% (inactive) | 
44 | [O-][N+](CCO)(CCO)c1ncnc2nc[nH]c12 | 41% [at 11.4 µM] (inactive) | 
45 | CCOCc1cnc(C)nc1NCC(=O)c1c(C)[nH]c2ccccc12 | -18.2% (inactive) | 
46 | CCCC1(C(=O)OC)C=C2C(=C(C(C)C)C(=O)C2C)CN1 (stereo unspecified) | -39.5% (inactive) | 
47 | O=C(O)[C@H](CCc1ccccn1)c1ccccc1 | 9.85% [at 11.4 µM] (inactive) | 
48 | COCCn1c(=O)c(-c2ccccc2)nc2cnc(Nc3cccc(OC)c3)nc21 | -19% (inactive) | 
49 | O=C1c2ccccc2C(=O)N1CCCCN(C(=O)c1ccc([N+](=O)[O-])cc1)c1ccc(Cl)cc1 |  | 4.47 µM (active)
50 | COc1ccc(NC(=O)c2cccs2)c([N+](=O)[O-])c1 | -28.2% (inactive) | 
51 | O=C(/C=C/c1ccc(Cl)cc1)NCCSc1ccccc1 |  | 1.78 µM (active)

Reference: PubChem BioAssay AID1851 (National Center for Advancing Translational Sciences (NCATS), 2009)
